Assay results taken from PubChem BioAssay AID1345085 (National Center for Advancing Translational Sciences (NCATS), 2018).
Records with an inconclusive call do not appear. A call without a number means that no potency is given here. The source made the active and inactive calls. Calls come from the whole dose curve; as a rule, active = well fitted cell-killing curve with a large enough effect; inconclusive = small, poorly fitted or top-dose-only effect, or effect the other way; inactive = no such curve, though single readings can be large or run the other way.

Test system: SW626
Test: Confirmatory qHTS for gynecologic anti-cancer compounds from libraries of approved drugs and bioactive compounds; note: nearly all actives have a fitted effect of over 55% in size
Conditions: gynecologic cancer cell panel viability, ATPlite luminescence, 48 h; series mostly up to 57.6 µM
Procedure, shortened: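 1,000 cells/well; 16 h pre-incubation 37 C, 5% CO2; pin-transferred cpd in DMSO, 11 conc (1:3), 57.5 uM–0.977 nM; 48 h; ATPlite, 15 min RT; luminescence → IC50.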
Potency is the fitted concentration of half-maximal effect.

SMILES | Potency
CCOc1ccc(Nc2nc(-c3c(C)nc4ccccn34)cs2)cc1 | inactive
CC[C@@]1(O)C(=O)OCc2c1cc1n(c2=O)Cc2cc3c(CN(C)C)c(O)ccc3nc2-1 | 0.863 µM (active)
COc1cc(-c2nn(C3CCC(N4CCN(C(C)=O)CC4)CC3)c3ncnc(N)c23)ccc1NC(=O)c1cc2ccccc2n1C (stereo unspecified) | 27.3 µM (active)
N=C(N)c1ccc(OCCCCCOc2ccc(C(=N)N)cc2)cc1 | inactive
CN1CCN(c2ccc(OC(F)(F)F)c(Nc3ncc4c(n3)-c3c(c(C(N)=O)nn3CCO)CC4)c2)CC1 | inactive
CC(Oc1ccc2[nH]nc(/C=C/c3cnn(CCO)c3)c2c1)c1c(Cl)cncc1Cl (stereo unspecified) | inactive
CCOC(=O)C1=C(C)NC2=C(C(=O)CC(C)(C)C2)C1c1ccc(-c2ccccc2)cc1 (stereo unspecified) | inactive
CN(C)C/C=C/C(=O)Nc1cc2c(Nc3ccc(F)c(Cl)c3)ncnc2cc1OC1CCOC1 (stereo unspecified) | 27.3 µM (active)
CN(C)CC/C=C1\c2ccccc2COc2ccccc21 | inactive
Cc1ccc(C(=O)N(CCCN)C(c2oc3cc(Cl)ccc3c(=O)c2Cc2ccccc2)C(C)C)cc1 (stereo unspecified) | 24.3 µM (active)
Cc1ccc(C(N)=O)cc1Nc1nccc(-c2cn(C(C)C)c3cnccc23)n1 | inactive
Cc1cnc(Nc2cccc(CN3CCOCC3)c2)nc1Nc1cccc(S(=O)(=O)NC(C)(C)C)c1 | 24.3 µM (active)
Cc1cc(C2CCCCC2)n(O)c(=O)c1 | 8.86 µM (active)
CCN(CC)CCCC(C)Nc1ccnc2cc(Cl)ccc12 (stereo unspecified) | inactive
CN[C@@H](C)C(=O)N[C@H]1CN(C(=O)CC(C)C)CC[C@H]2CC[C@@H](C(=O)NC(c3ccccc3)c3ccccc3)N2C1=O | inactive
COc1cccc2c1C(=O)c1c(O)c3c(c(O)c1C2=O)C[C@@](O)(C(=O)CO)C[C@@H]3O[C@H]1C[C@H](N)[C@H](O[C@@H]2CCCCO2)[C@H](C)O1 | 7.69 µM (active)

SMILES | Potency
Nc1ccc(-c2ccc3ncc4ccc(=O)n(-c5cccc(C(F)(F)F)c5)c4c3c2)cn1 | 6.11 µM (active)
CC[C@H](CC#N)OC(=O)N[C@@H](C)c1cccc(NC(=O)Nc2ccc(-c3cnco3)c(OC)c2)c1 | inactive
CCCc1nn(C)c2c(=O)[nH]c(-c3cc(S(=O)(=O)N4CCN(C)CC4)ccc3OCC)nc12 | inactive
O=C1NC(=O)C(c2cnc3ccccn23)=C1c1cn2c3c(cccc13)CN(C(=O)N1CCOCC1)CC2 | inactive
Cn1cnc2c(F)c(Nc3ccc(Br)cc3Cl)c(C(=O)NOCCO)cc21 | 2.73 µM (active)
CC(C)C[C@H](NC(=O)[C@H](Cc1ccccc1)NC(=O)c1cnccn1)B(O)O | 0.0137 µM (active)
Cc1cc(Nc2cc(N3CCN(C)CC3)nc(/C=C/c3ccccc3)n2)n[nH]1 | 21.7 µM (active)
CC(C)(C(=O)NCC(F)(F)C(F)(F)F)C(=O)NC1C(=O)Nc2ccccc2-c2ccccc21 (stereo unspecified) | inactive
CNc1nc(Nc2ccc(C(=O)N3CCOCC3)cc2OC)ncc1Cl | inactive
COc1c(C)c2c(c(O)c1C/C=C(\C)CCC(=O)O)C(=O)OC2 | inactive
CC(C)CC(=O)Nc1n[nH]c2c1CN(C(=O)C1CCN(C)CC1)C2(C)C | inactive
Cc1[nH]c2ccccc2c1CCNCc1ccc(/C=C/C(=O)NO)cc1 | 0.0968 µM (active)
COCCOc1nc(-c2ccc(Cl)c(Cl)c2)n(-c2ccc(NC(=O)CCl)cc2)n1 | 6.11 µM (active)
CNC1CCC(N(Cc2cccc(-c3ccncc3)c2)C(=O)c2sc3ccccc3c2Cl)CC1 (stereo unspecified) | 30.6 µM (active)
O=C(Nc1cccnc1)N1CCC(Cc2cccc(Oc3ccc(C(F)(F)F)cn3)c2)CC1 | inactive
